Experimental data published in PubChem BioAssay (Tox21).
Results filed as inconclusive are left out. Where a call stands in place of a potency, no number is given. Values without a mark were called inactive. The source made the active and inactive calls. The call rests on the fitted dose curve; in most records, active means well fitted cell-killing curve with a large enough effect in the repeat runs; inconclusive means weak or mixed curves, or effect the other way; inactive means flat fitted curve, though single readings scatter.

What was measured:
[1] = cAMP Responsive Elements (CRE) small molecule antagonists, cell-based qHTS assay: qHTS cell viability counter screen (AID 2060913); further: nearly all actives have a fitted effect of over 40% in size
How it was run: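 Steps: cells plated and held 18 hrs at 37 C/5% CO2; compounds and NKH477 (0.25 uM final) added; 3 hrs incubation; reporter substrate read; CellTiter-Glo added to measure cytotoxicity by luminescence.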

[2] = cAMP Responsive Elements (CRE) small molecule agonists, cell-based qHTS assay: qHTS cell viability counter screen (AID 2060914);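 further: viability read after 3 h of compound exposure; nearly all actives have a fitted effect of over 50% in size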
How it was run: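 Cytotoxicity counter screen multiplexed with the CRE-bla reporter assay in HEK 293T cells: 3 h compound exposure at 37 °C, followed by CellTiter-Glo luminescence measured in the same wells.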
Potency means the concentration at half of the fitted maximal effect.

With `CCCCCCCCCOCC1CO1` (centres undefined) the Potency [1] was “inactive” and the Potency [2] was “inactive”.

In the case of `CCN(CC)CCNC(C(=O)OCCC(C)C)c1ccccc1` (centres undefined), the Potency [1] was “inactive” and the Potency [2] was “inactive”.

In the case of `O=C(CCNNC(=O)c1ccncc1)NCc1ccccc1`, the Potency [1] was “inactive” and the Potency [2] was “inactive”.

With `O=C(O)c1cccnc1C(=O)O` the Potency [1] was “inactive” and the Potency [2] was “inactive”.

With `Cc1ccc(O)c([N+](=O)[O-])c1` the Potency [1] was “inactive” and the Potency [2] was “inactive”.

In the case of `CN1CCC[C@H]1c1cccnc1`, the Potency [1] was “inactive” and the Potency [2] was “inactive”.

In the case of `C[Si](C)(C)Cl`, the Potency [1] was “inactive” and the Potency [2] was “inactive”.

In the case of `Cn1c([N+](=O)[O-])cnc1COC(N)=O`, the Potency [1] was “inactive” and the Potency [2] was “inactive”.

For `O=C(O)c1cc(C(=O)O)c(C(=O)O)cc1C(=O)O`, the Potency [1] was “inactive” and the Potency [2] was “inactive”.

With `Cc1ccc2nc(N)[nH]c(=O)c2c1Sc1ccncc1` the Potency [1] was “inactive” and the Potency [2] was “inactive”.

In the case of `CCCC=O`, the Potency [1] was “inactive” and the Potency [2] was “inactive”.

In the case of `Cc1ccc(/C(=C\CN2CCCC2)c2ccccn2)cc1`, the Potency [1] was “inactive” and the Potency [2] was “inactive”.

In the case of `O=C(O)/C=C\C(=O)O`, the Potency [1] was “inactive” and the Potency [2] was “inactive”.

In the case of `OCC(CO)(CO)CO`, the Potency [1] was “inactive” and the Potency [2] was “inactive”.

For `C=CC(=O)O[C@H]1C[C@@H]2CC[C@@]1(C)C2(C)C`, the Potency [1] was “inactive” and the Potency [2] was “inactive”.

In the case of `NC(N)=NC(=O)Cc1c(Cl)cccc1Cl`, the Potency [1] was “inactive” and the Potency [2] was “inactive”.

In the case of `O=C=Nc1cccc(C(F)(F)F)c1`, the Potency [1] was “inactive” and the Potency [2] was “inactive”.

For `CC(C)=CCCC(C)CC(=O)O` (centres undefined), the Potency [1] was “inactive” and the Potency [2] was “inactive”.

With `COC(=O)CS` the Potency [1] was “inactive” and the Potency [2] was “inactive”.

In the case of `CN(C)CCC[C@@]1(c2ccc(F)cc2)OCc2cc(C#N)ccc21`, the Potency [1] was “inactive” and the Potency [2] was “inactive”.

For `C=CCCC=C`, the Potency [1] was “inactive” and the Potency [2] was “inactive”.

For `CC(=O)OC1CCC(C(C)(C)C)CC1` (centres undefined), the Potency [1] was “inactive” and the Potency [2] was “inactive”.

For `C/C=C(\C)C(=O)OCC/C=C\CC`, the Potency [1] was “inactive” and the Potency [2] was “inactive”.

In the case of `CCN(CC)C(=O)c1cccc(C)c1`, the Potency [1] was “inactive” and the Potency [2] was “inactive”.

With `CCCCCCCCCCCCCCCCCl` the viability change, negative = cytotoxic [1] was 3.61% [at 18.9 µM] and the activity change, negative = cytotoxicity [2] was -18.4% [at 18.9 µM].

For `Cc1cc(CCCOc2c(C)cc(-c3noc(C(F)(F)F)n3)cc2C)on1`, the Potency [1] was “inactive” and the Potency [2] was “inactive”.

With `CSSc1ccoc1C` the Potency [1] was “inactive” and the Potency [2] was “inactive”.

In the case of `CSc1ccc(Oc2ccc(S(N)(=O)=O)cc2CN(C)C)cc1C`, the Potency [1] was “inactive” and the Potency [2] was “inactive”.

For `COc1cc2c(cc1OC)[C@@H]1CC(=O)[C@@H](CC(C)C)CN1CC2`, the Potency [1] was “inactive” and the Potency [2] was “inactive”.

With `N#Cc1ccc(CC(=O)c2cccc(C(F)(F)F)c2)cc1` the Potency [1] was “inactive” and the Potency [2] was “inactive”.

For `CC1CC(OC(=O)C(O)c2ccccc2)CC(C)(C)N1C` (centres undefined), the Potency [1] was “inactive” and the Potency [2] was “inactive”.

With `CC(C)Oc1ccccc1O` the Potency [1] was “inactive” and the Potency [2] was “inactive”.

For `Nc1ccc(S(=O)(=O)Nc2ccc(Cl)nn2)cc1`, the Potency [1] was “inactive” and the Potency [2] was “inactive”.

For `NC(=O)Cc1cccc2ccccc12`, the Potency [1] was “inactive” and the Potency [2] was “inactive”.

In the case of `Oc1ccccc1Cc1ccccc1O`, the Potency [1] was “inactive” and the Potency [2] was “inactive”.

For `Cc1cc(O)c(C(C)(C)C)cc1C(C)(C)C`, the Potency [1] was 43.3 µM (active) and the Potency [2] was 48.6 µM (active).

In the case of `Cn1sccc1=O`, the Potency [1] was “inactive” and the Potency [2] was “inactive”.

With `CC(O)CN(CCN(CC(C)O)CC(C)O)CC(C)O` (centres undefined) the Potency [1] was “inactive” and the Potency [2] was “inactive”.

In the case of `O=C(c1ccc(O)cc1)c1ccc(Cl)cc1`, the Potency [1] was “inactive” and the Potency [2] was “inactive”.

For `CC(C)C(=O)C(C)C`, the Potency [1] was “inactive” and the Potency [2] was “inactive”.

For `CN(C)CCCO[C@@H]1[C@H]2OC(C)(C)O[C@H]2O[C@@H]1C(O)CO` (some centres undefined), the Potency [1] was “inactive” and the Potency [2] was “inactive”.

With `NC(=O)c1ccc([N+](=O)[O-])cc1` the Potency [1] was “inactive” and the Potency [2] was “inactive”.

For `O=C(O)c1cc(O)c(O)c(O)c1`, the Potency [1] was “inactive” and the Potency [2] was “inactive”.

In the case of `O=S(=O)(O)CC(O)CCl` (centres undefined), the Potency [1] was “inactive” and the Potency [2] was “inactive”.

In the case of `c1ccncc1`, the Potency [1] was “inactive” and the Potency [2] was “inactive”.

For `CCCCS`, the Potency [1] was “inactive” and the Potency [2] was “inactive”.

For `Cc1ccc(C(C)C)cc1`, the Potency [1] was “inactive” and the Potency [2] was “inactive”.

In the case of `Cc1nc(Nc2ncc(C(=O)Nc3c(C)cccc3Cl)s2)cc(N2CCN(CCO)CC2)n1`, the Potency [1] was “inactive” and the Potency [2] was “inactive”.

For `C1OCOCO1`, the Potency [1] was “inactive” and the Potency [2] was “inactive”.

In the case of `Cc1ccc(O)c([C@H](CCN(C(C)C)C(C)C)c2ccccc2)c1`, the Potency [1] was “inactive” and the Potency [2] was “inactive”.

In the case of `Nc1ccc2cc3ccccc3cc2c1`, the Potency [1] was “inactive” and the Potency [2] was “inactive”.

With `COc1ccc(OC)c(OC)c1` the Potency [1] was “inactive” and the Potency [2] was “inactive”.

Compound `COC=O` has a viability change, negative = cytotoxic [1] of -17.9% [at 8.39 µM] and an activity change, negative = cytotoxicity [2] of -1.81% [at 8.39 µM].

In the case of `CCNc1nc(NC(C)(C)C)nc(OC)n1`, the Potency [1] was “inactive” and the Potency [2] was “inactive”.

For `CCOC(=O)CC(=O)OCC`, the Potency [1] was “inactive” and the Potency [2] was “inactive”.

With `CN1CC(=O)NC1=N` the Potency [1] was “inactive” and the Potency [2] was “inactive”.

In the case of `COC(=O)C1=C(C)NC(C)=C(C(=O)OCCN2CCN(C(c3ccccc3)c3ccccc3)CC2)C1c1cccc([N+](=O)[O-])c1` (centres undefined), the Potency [1] was “inactive” and the Potency [2] was “inactive”.

With `CCCCCCCC/C=C/CCCCCCCC1=NCCN1CCO` the Potency [1] was “inactive” and the Potency [2] was “inactive”.

In the case of `c1ccc2cc3c(ccc4ccccc43)cc2c1`, the Potency [1] was “inactive” and the Potency [2] was “inactive”.

With `CS(=O)(=O)c1ccc(-c2cn3ccccc3n2)cc1` the Potency [1] was 26.6 µM (active) and the Potency [2] was “inactive”.

With `CCCCOC(=O)CC(CC(=O)OCCCC)(OC(C)=O)C(=O)OCCCC` the Potency [1] was “inactive” and the Potency [2] was “inactive”.

For `O=C1O[C@H]([C@@H](O)CO)C(O)=C1O`, the Potency [1] was “inactive” and the Potency [2] was “inactive”.

For `O=C(O)CCn1c2c(c3ccccc31)C[C@H](NS(=O)(=O)c1ccc(F)cc1)CC2`, the Potency [1] was “inactive” and the Potency [2] was “inactive”.

In the case of `CCN(CCO)c1cccc(C)c1`, the Potency [1] was “inactive” and the Potency [2] was “inactive”.

In the case of `c1ccc(SSc2ccccc2)cc1`, the Potency [1] was “inactive” and the Potency [2] was “inactive”.

In the case of `COCCOC[C@H](CC1(C(=O)NC2CCC(C(=O)O)CC2)CCCC1)C(=O)Oc1ccc2c(c1)CCC2` (some centres undefined), the Potency [1] was “inactive” and the Potency [2] was “inactive”.

In the case of `Cc1oc(-c2ccccc2)nc1CCOc1cccc2c1ccn2CCC(=O)O`, the Potency [1] was “inactive” and the Potency [2] was “inactive”.
